Most compounds without a hit are left out; they make up all but 1.5% or so of the library.
BCLXL inh – inhibitors of human Bcl-xL; Q07817; GST-Bcl-xL / FITC-Bim BH3 peptide fluorescence polarization; inhibition, % at 10.9 µM; 320,000 compounds, 0.7% hits; AID 2129;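 active = inhibition above the mean of all tested compounds plus 3 SD, cutoff set per campaign, cut at about 30% in these data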;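 also: 0% = DMSO wells and 100% = unlabeled Bim-BH3 peptide competitor; inhibitors lower millipolarization by displacing the labeled peptide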
EBV gp42 block – EBV gp42 inhibition | Fluorescence polarization binding assay, mP read-out | inhibition, % (tested at 21.74 µM) | Q1HVG2 | 220,000 compounds, 0.42% hits | AID 1085; in the data active = inhibition above about 50%
MCL1 BIM primary – inhibitors of human MCL1 binding to BIM-BH3 peptide; Q07820; GST-MCL1 / FITC-Bim-BH3 fluorescence polarization; inhibition, % at 10.9 µM; 320,000 compounds, 0.68% hits; AID 2057;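 active = inhibition above the mean inhibition of all tested compounds plus 3 SD, set per campaign, cut at about 40% in these data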;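 also: 0% = DMSO wells and 100% = unlabeled Bim-BH3 peptide control; higher means more loss of mP so more displacement of Bim peptide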
eLon inh – inhibitors of E. coli Lon protease. P0A9M0. purified E. coli Lon protease, fluorescence polarization. inhibition, % at 7.94 µM. 360,000 compounds, 0.42% hits; in the data active = inhibition above about 13%, passing the limit was not always enough;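 also: 0% = enzyme with probe and DMSO and 100% = no enzyme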
GLD-1 RNA inh – GLD-1-TGE RNA interaction inhibition (C. elegans) | purified GLD-1 + fluorescein TGE RNA, fluorescence polarization | inhibition, % at 5.96 µM | 320,000 compounds, 0.44% hits | AID 2280;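 active = percent inhibition above a per-plate cutoff, the plate mean of test compounds plus 3 SD, cut at about 30% in these data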;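 also: 0% = DMSO wells with GLD-1 and probe and 100% = wells lacking GLD-1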
Target sequence (Q17339 whole entry, looked up): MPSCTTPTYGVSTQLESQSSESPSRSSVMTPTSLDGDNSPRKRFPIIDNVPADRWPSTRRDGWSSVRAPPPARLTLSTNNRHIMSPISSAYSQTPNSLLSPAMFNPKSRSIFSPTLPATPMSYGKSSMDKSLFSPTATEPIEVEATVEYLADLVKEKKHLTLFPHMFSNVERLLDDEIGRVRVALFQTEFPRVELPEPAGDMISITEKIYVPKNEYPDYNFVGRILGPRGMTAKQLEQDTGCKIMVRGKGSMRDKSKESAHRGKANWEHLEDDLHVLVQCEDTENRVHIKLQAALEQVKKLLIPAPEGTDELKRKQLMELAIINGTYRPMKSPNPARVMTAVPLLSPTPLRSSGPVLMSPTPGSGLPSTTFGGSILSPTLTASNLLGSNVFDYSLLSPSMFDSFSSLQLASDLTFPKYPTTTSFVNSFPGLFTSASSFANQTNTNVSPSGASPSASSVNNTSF
MEX-5 binding – C. elegans MEX-5 TCR-2 RNA binding activity. MEX-5/FITC-TCR2 RNA binding, fluorescence polarization; hits give low values. activity score (negative = inhibition of binding), % at 10 µM. Q9XUB2. 300,000 compounds, 0.38% hits;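 active = inhibition past about -25% in most replicates, and total fluorescence under double the plate's negative control median, limit read from the data; inconclusive = replicates evenly split on the limit, or fluorescence at least double controls; inactive = too little inhibition in most replicates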;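 also: 0% = DMSO and -100% = 5 µM competing unlabeled TCR2 RNA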
Bcl-xL conf – counter-screen for MCL1 inhibitors: confirmation of human Bcl-xL inhibitors. shares compounds with MCL1 BIM primary. GST-Bcl-xL / FITC-Bim BH3 peptide FP binding. inhibition, % at 10.9 µM. 1,700 compounds, 54% hits. AID 2166;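 active = inhibition above a cutoff equal to the mean inhibition of all tested compounds plus 3 SD, cut at about 30% in these data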;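 also: 0% = DMSO wells and 100% = unlabeled Bim BH3 control peptide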
MCL1 BIM confirm – confirmation of human MCL1 and BIM-BH3 interaction inhibitors. GST-MCL1 / FITC-Bim-BH3 fluorescence polarization. inhibition, % at 10.9 µM. 1,700 compounds, 61% hits. shares compounds with MCL1 BIM primary;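 active = inhibition above the average of all tested compounds plus 3 SD, cut at about 40% in these data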;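 also: 0% = DMSO wells and 100% = unlabeled Bim-BH3 control peptide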
GLD-1 TGE cf – GLD-1 TGE RNA interaction inhibition, confirmation; shares compounds with GLD-1 RNA inh; GLD-1/FL-TGE RNA fluorescence polarization, biochemical; inhibition, % at 5.96 µM; 550 compounds, 10% hits; AID 2459;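 active = average inhibition across triplicates above the hit cutoff set in the primary screen, cut at about 32% in these data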;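 also: 0% = GLD-1 with RNA probe and DMSO and 100% = wells lacking GLD-1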
E coli Lon conf – confirmation of E. coli Lon protease inhibitors; shares compounds with eLon inh; purified E. coli Lon, fluorescence polarization; inhibition, % at 7.94 µM; 1,400 compounds, 31% hits; AID 602230; in the data active = inhibition above about 16%;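 also: 0% = enzyme with probe and DMSO and 100% = no enzyme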
Active calls of the source: *; u = inconclusive; x = not tested or not shown; + = active, no number.

SMILES	BCLXL inh	EBV gp42 block	MCL1 BIM primary	eLon inh	GLD-1 RNA inh	MEX-5 binding	Bcl-xL conf	MCL1 BIM confirm	E coli Lon conf	others
CCCN(Cc1nnc(-c2cccs2)o1)C(=O)CN1C(=O)NC2(CCCCC2)C1=O	x	x	x	-6	x	x	x	x	x
O=C(NN1C(=O)c2ccccc2NC1c1ccco1)c1ccc([N+](=O)[O-])cc1 (stereo not drawn)	4	-8	0	-6	2	0	x	x	x
CC1CCN(C(=O)C2CCC(=O)N(Cc3ccc(Cl)cc3)C2)CC1 (stereo not drawn)	-2	x	-2	-1	1	2	x	x	x
COc1ccc(/C=C2\CCc3c2nc2ccccc2c3C(=O)O)cc1OC	99*	8	86*	65*	117*	-5	17	12	13
S=C(Nc1ccc2nc(-c3ccccn3)c(-c3ccccn3)nc2c1)N1CCOCC1	60*	15	87*	20*	40*	-15	31*	37	7	GLD-1 TGE cf=6
Cc1cc2c(cc1C)NC(c1c(C)n(C)n(-c3ccccc3)c1=O)C1=C(CC(C)(C)CC1=O)N2 (stereo not drawn)	120*	85*	135*	20*	85*	-9	8	8	4
Cc1ccccc1N=Cc1cccc(O)c1O	36*	19	65*	15*	0	0	37*	56*	30*
CN1CC=C2C(C#N)=C(N)C(C#N)(C#N)[C@H](c3cccc(Cl)c3)C2C1 (stereo partly drawn)	104*	58*	115*	23*	79*	-59*	31*	36	17*
CCCCNc1c2c3c(cccc3n(C)c1=O)C(=O)c1ccccc1-2	198*	183*	+	188*	+	u	178*	+	101*
CCc1ccc[n+](-c2[nH]c(=O)sc2/C=N/NC([S-])=Nc2ccccc2)c1	122*	66*	144*	105*	108*	-55*	154*	185*	129*
Cc1ccc(Sc2ccc(S(=O)(=O)Nc3ccc(C(=O)O)cc3)cc2)cc1C	x	x	x	-5	-1	x	x	x	x
CCc1cc[n+](-c2nc([O-])sc2C=O)cc1	122*	87*	136*	40*	99*	-50*	83*	119*	8
NC(=O)/C(=C/c1ccco1)C(N)=S	86*	-5	116*	3	50*	-1	21	18	x	GLD-1 TGE cf=-5
Cc1cccc(S(=O)(=O)N(C)C[C@H]2OCc3cnnn3CCCC(=O)N([C@H](C)CO)C[C@@H]2C)c1	x	x	x	-1	x	x	x	x	x
Cc1cc(OCC(O)CNC(C)c2ccccc2)ccc1C(C)C (stereo not drawn)	3	x	2	-2	1	3	x	x	x
O=C(CCN1C(=O)C2CC=C(Cl)CC2C1=O)N1CCCCC1 (stereo not drawn)	54*	13	56*	29*	58*	-41*	56*	66*	52*
Cn1c(=O)c2[nH]c(-c3ccccc3)c(O)c2n(C)c1=O	+	122*	+	+	+	u	142*	159*	+
CC(C)(C)Nc1ncnc2c1cnn2-c1ccccc1	13	x	6	-2	8	2	x	x	x
CS(=O)(=O)N1CCN(c2ccccc2NC(=O)Nc2cccc(Cl)c2)CC1	4	x	11	0	1	0	x	x	x
O=C(Cc1cccs1)NCCS(=O)(=O)N1CCN(c2cccc(Cl)c2)CC1	-2	x	-1	2	-4	0	x	x	x
CN(C)c1ccc(C(CNC(=O)c2ccc(-c3ccccc3)cc2)N2CCOCC2)cc1 (stereo not drawn)	80*	x	89*	-17	37*	-3	6	-2	x	GLD-1 TGE cf=-2
O=C(O)CCN1C(=O)/C(=C/c2ccc(-c3nc4ccccc4s3)o2)SC1=S	10	-1	15	-8	-13	u	x	x	x
CCN1CC=C2C(C#N)=C(N)C(C#N)(C#N)[C@H](c3cccc(OC)c3OC)[C@H]2C1	136*	x	151*	36*	114*	x	52*	65*	14
O=C1c2cccc3cc([N+](=O)[O-])cc(c23)C(=O)N1/N=C/c1ccc(O)cc1O	56*	96*	61*	17*	60*	0	27	31	20*	GLD-1 TGE cf=11
Cc1cc2nc3c(=O)n(CCc4ccccc4)c(=O)[nH]c3nc2cc1N	+	158*	+	166*	189*	u	190*	+	89*
SMILES	BCLXL inh	EBV gp42 block	MCL1 BIM primary	eLon inh	GLD-1 RNA inh	MEX-5 binding	Bcl-xL conf	MCL1 BIM confirm	E coli Lon conf	others
O=[N+]([O-])c1cccc(C(=S)N2CCN(c3ccc(F)cc3)CC2)c1	38*	15	51*	56*	20	0	22	14	1
COc1ccc(NC(=O)COc2ccccc2C(N)=O)cc1S(=O)(=O)N1CCCCC1	x	x	x	-1	x	x	x	x	x
CCC(=O)OC1(C)C(=O)C=C2C=C(c3ccsc3)OC=C2C1=O (stereo not drawn)	25	1	36	-23	18	-7	x	x	x
Cc1ccc(C(=O)N2CC(C)OC(C)C2)cc1S(=O)(=O)N1CCCCC1 (stereo not drawn)	3	x	1	-5	9	x	x	x	x
COc1cc(/C=c2\sc3nc(=O)c(-c4ccccc4)nn3c2=O)ccc1OCCC(C)C	0	-1	-8	1	-10	x	x	x	x
C=CCNC(=O)/C(C#N)=C/c1ccccc1[N+](=O)[O-]	45*	22	51*	23*	31*	-2	26	22	19*	GLD-1 TGE cf=45*
CCCCn1c(=O)[nH]c2nc3cc(NC(C)=O)ccc3nc2c1=O	61*	79*	59*	35*	53*	-12	75*	95*	33*	GLD-1 TGE cf=102*
CC(=O)Nc1ccc(CN2CCCC(C(=O)c3ccc(C(F)(F)F)cc3)C2)cc1 (stereo not drawn)	3	-9	8	-1	4	1	x	x	x
O=C(CCN=C1NS(=O)(=O)c2ccccc21)OCc1nnc(-c2ccccc2)o1	-4	x	-8	-5	-3	-1	x	x	x
CCN(CC)C(=O)CSc1nnc2nnc3cc(Cl)ccc3n12	93*	67*	88*	54*	123*	-32*	65*	79*	42*
